Laboratory results as given in PubChem BioAssay AID1851 (National Center for Advancing Translational Sciences (NCATS), 2009).
The campaign covered roughly 16,000 compounds. About 5,700 (36%) were called active. Inconclusive results (about 24%) are left out. The list shows a part of the results. Unmarked numbers belong to inactive results. The call rests on the fitted dose curve; in most records, active means well fitted curve in the direction sought with a large enough effect; inconclusive means small, poorly fitted or top-dose-only effect, or effect the other way; inactive means no such curve, though single readings can be large or run the other way.

biological target: Cytochrome P450 1A2 (Homo sapiens) (UniProt P05177); experiment: Cytochrome panel assay with activity outcomes; settings: recombinant CYP, pro-luciferin dealkylation, luminescence, p450-cyp1a2; series mostly up to 57.1 µM; activity, negative = inhibition: at the top concentration
On the % scale 0 is the no-effect control and ±100 the full control effect.

Cytochrome P450 1A2 (Homo sapiens), sequence (P05177 whole entry, looked up): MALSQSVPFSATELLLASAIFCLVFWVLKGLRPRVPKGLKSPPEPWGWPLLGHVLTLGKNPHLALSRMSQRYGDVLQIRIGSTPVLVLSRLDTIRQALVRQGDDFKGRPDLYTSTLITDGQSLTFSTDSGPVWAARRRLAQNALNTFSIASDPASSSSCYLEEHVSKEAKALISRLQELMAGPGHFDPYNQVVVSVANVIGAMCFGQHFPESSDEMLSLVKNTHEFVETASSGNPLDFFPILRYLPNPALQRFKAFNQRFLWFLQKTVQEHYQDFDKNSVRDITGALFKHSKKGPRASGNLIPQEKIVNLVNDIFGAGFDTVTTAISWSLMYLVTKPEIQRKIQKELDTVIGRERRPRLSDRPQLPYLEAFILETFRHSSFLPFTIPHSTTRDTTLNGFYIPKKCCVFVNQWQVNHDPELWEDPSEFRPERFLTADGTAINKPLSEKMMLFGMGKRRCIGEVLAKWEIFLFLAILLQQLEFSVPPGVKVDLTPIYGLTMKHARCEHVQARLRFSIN

Structure (SMILES)	activity, negative = inhibition	AC50
O=C(O)c1ccccc1CN1CCC[C@@H](C(=O)O)C1	-5.22% [at 11.4 µM]	
CC(=O)Nc1ccc(C#Cc2ccc(NC(C)=O)cc2)cc1	2.37%	
Cc1c(NC(=O)CCCOc2ccccc2)cccc1[N+](=O)[O-]		12.6 µM (active)
Cc1ccc(C)c(NC(=O)C2C3CCCC2C3c2ccccc2)c1 (centres undefined)	-4.69%	
CC1=C(C(=O)OCc2ccccc2)C(c2ccc(Cl)cc2)NC(=O)N1CCCCCC(=O)O (centres undefined)		25.1 µM (active)
COc1ccc(CNc2ccnc(-c3ccccc3Cl)n2)c(OC)c1		5.01 µM (active)
CCCc1ccc(-c2cc(C(=O)NN3CCOCC3)c3ccccc3n2)cc1	-12.5%	
Cc1c(OC(=O)c2ccc([N+](=O)[O-])cc2)c2c(c[n+]1C)COC(C)(C)OC2		17.8 µM (active)
CN=C(N)/N=C(\N)Nc1cc2ccccc2c2ccccc12		0.251 µM (active)
O=S(=O)(c1ccccc1)N1CCC[C@@]2(CCN(Cc3nccs3)C2)C1		15.8 µM (active)
COc1ccc(CNC(=O)C2CC(c3cccc([N+](=O)[O-])c3)=NO2)cc1 (centres undefined)		15.8 µM (active)
CCOC(=O)Cc1csc(NC(=O)c2sc3nc4ccc(CC)cc4cc3c2N)n1	-23.8%	
CCCCCC(=O)Nc1cc2[nH]c(=O)cc(COC)c2cc1C	-12.2%	
CCC(C)Nc1c([N+](=O)[O-])cc(C)cc1[N+](=O)[O-] (centres undefined)		1.78 µM (active)
C#CCSc1nncn1C(=O)/C=C/c1ccccc1		15.8 µM (active)
CCOC(=O)[C@]1(CC(=O)O)CCCC1=O	-12.7% [at 11.4 µM]	
Cc1ccccc1-c1ccc2ncnc(NCc3cccs3)c2c1		2.51 µM (active)
COc1cccc(-c2cc(NCc3ccccc3)ncn2)c1		2 µM (active)
CCc1ccc(NC(=O)CS(=O)CC(=O)NCCCc2ccccc2)cc1 (centres undefined)	-19.7%	
Cc1cccc(/C(N)=N/OC(=O)CCCN2C(=O)c3ccccc3C2=O)c1		15.8 µM (active)
C[C@H](CO)NC(=O)[C@H]1C[C@@H]1[C@H](NP(=O)(c1ccccc1)c1ccccc1)c1ccccc1	-7.78%	
Cn1cc(/C=N/n2cnc3scc(-c4ccccc4)c3c2=O)c2ccccc21		8.91 µM (active)

Structure (SMILES)	activity, negative = inhibition	AC50
O=C1CSC(c2ccccn2)N1c1ccc(Cl)c(Cl)c1 (centres undefined)		10 µM (active)
O=C(NC(=S)N(Cc1ccccc1)Cc1ccccc1)c1ccccc1F		11.2 µM (active)
Cn1cccc1C(=O)C(=O)Nc1cccc(Cl)c1Cl		17.8 µM (active)
CCCn1nnnc1NC(=O)COc1ccc(Cl)cc1C		14.1 µM (active)
CCCCN=C1N/C(=C\c2ccco2)C(=O)N1c1ccccc1		2 µM (active)
Cc1noc(C)c1C(=O)N1CCC2(CC1)CN(C(=O)Nc1cccc(F)c1)C2	9.29%	
CS(=O)(=O)N1CCC[C@@]2(CCN(c3ccccn3)C2)C1	-10.5%	
CN(c1ccc(C(=O)NC2CC3CCC2C3)cc1)S(C)(=O)=O (centres undefined)	-12.9%	
CCCCCCCCCCCCCC(=O)O[C@H](CC(=O)O)C[N+](C)(C)C		inactive
CSc1nc(C)c(CCOC(=O)c2cccc(C)c2)c(=O)[nH]1	-10.3%	
O=C(COc1ccc(Cl)cc1)Nc1ccc(N2CCN(C(=O)c3ccco3)CC2)cc1	8.86%	
Cc1ccc(CSc2nc3c(c(SCC(=O)O)n2)CCCC3)cc1	-2.42%	
O=C1CSc2ccc(C(=O)NCCC3=CCCCC3)cc2N1		3.16 µM (active)
CN(C)CCCn1c2ccccc2c2cnccc21	-20% [at 2.29 µM]	
COc1ccc(C2CC(=O)c3cnc(Nc4cc(C)cc(C)c4)nc3C2)cc1 (centres undefined)		14.1 µM (active)
C[C@H](NC[C@H](O)CP(=O)(O)Cc1ccccc1)c1ccc(Cl)c(Cl)c1	-7.11%	
CCOC(=O)c1ccc(NC(=O)C(=O)NCC2CCCO2)cc1 (centres undefined)	-12.1%	
Cc1cc(C)nc(Nc2n[nH]c(COc3cccc4ccccc34)n2)n1		15.8 µM (active)
CN(C)c1ncnc2ccc(-c3ccccc3C#N)cc12		0.398 µM (active)
CCCCN(CC)C(=O)Cc1ccccc1OC		14.1 µM (active)
Cn1c(=O)c2c(ncn2CN2CCN(Cn3cnc4c3c(=O)n(C)c(=O)n4C)CC2)n(C)c1=O	-18.2% [at 2.29 µM]	
Cn1c(=O)n(-c2ccc(Cl)cc2)c(=O)c2c3c(sc21)COC(C)(C)C3		14.1 µM (active)

Structure (SMILES)	activity, negative = inhibition	AC50
COc1ccc(C(=O)NCCCN2CCOCC2)cc1OC	-0.134%	
CC(C)(C)c1ccc(C(=O)N2CCC(C(=O)NCCC3=CCCCC3)CC2)cc1	-2.75%	
CCNCc1cc(OCC)c(OCC(=O)NCCc2ccccc2)cc1Cl		1.78 µM (active)
C[C@@H](NCc1cc(Br)cc2[nH]c(=O)c(=O)[nH]c12)P(=O)(O)O	-9.6%	
CCCCC(=O)NCCc1c(Cc2ccccc2)[nH]c2ccccc12		3.16 µM (active)
O=C(Nc1ccc(Cl)cc1)N1CCc2[nH]c3ccccc3c2C1		3.55 µM (active)
NC(N)=N[C@@H]1C(O)[C@H](N=C(N)N)[C@@H](O)C(O)[C@H]1O (some centres undefined)	-4.87% [at 2.29 µM]	
O=C(c1cc(-c2cccs2)on1)N1CCN(c2ccc(F)cc2)CC1		2.82 µM (active)
CC1(C)CC(=O)c2cn3ncnc3nc2C1	-18.9%	
CC(C)N(CCNC(=O)C1CCC(=O)N1Cc1ccc(F)cc1)Cc1ccccc1 (centres undefined)	-25.1%	
NC(=O)CCCC1=NS(=O)(=O)c2ccccc2N1	8.32%	
CCOC(=O)c1cc2c(=O)n3ccccc3nc2n(CCCOC)c1=NC(C)=O		12.6 µM (active)
CN(C)CCN1C(=O)C(O)=C(C(=O)c2cc3ccccc3o2)C1c1ccccn1 (centres undefined)	21.7%	
Cc1cc(N)ccc1NC(=O)c1ccccc1		3.16 µM (active)
Cc1cccc(C(=O)NC2CCN(C(=S)NCc3ccco3)CC2)c1	-1.32%	
N#Cc1ccc(CN2CC[C@@]3(CCCN(C(=O)c4cc(C(F)(F)F)cc(C(F)(F)F)c4)C3)C2)cc1		25.1 µM (active)
Cc1ccc2nc(Nc3nc(-c4ccccc4)cc(=O)[nH]3)nc(C)c2c1		4.47 µM (active)
O=C(NNC(=O)c1ccccc1O)c1ccc(Cl)cc1		inactive
O=C(c1ccccc1)c1ccc(OCC(O)CN2CCN(Cc3ccccc3)CC2)cc1 (centres undefined)	-4.15%	
Cn1c(=O)n(C)c2cc(/C=N/n3cnnc3)ccc21		6.31 µM (active)
